The results in this text go back to paper PMC12136788.

Positions count from the first letter of the chain named. Over roughly 24,000 sequences, “enrichment r” has its median near 0.99; the highest 2% begin near 3.7. The sample holds the highest values, similar sequences and a random draw of the others, so the mix is not that of the screen.

The labels stand for the following.
B1: chr1:90180492:90180493:+_ENSG00000171488_ENST00000370454|hu_hu|motif|central (ssRNA)
RNA: GGGAGUUCUACAGUCCGACGAUCUUUCAUUUGCUCCCGGACGUCAGAAGGCAGAGUUUCAAACAGAGCAUCUUCGGCAACGGAACCAGCUCGCUUCAGAGCCCGACAGUCACCCAGUUCAGGAGGGAGGAUUUCAAAGUGAUUCAACAGAGGAUUGAGCAUCA
B2: chr1:39494447:39494448:+_ENSG00000168653_ENST00000372967|hu_mus|hu_hu_hu_mus_False|38_58 (ssRNA)
RNA: GGGAGUUCUACAGUCCGACGAUCGCACCGAGCGGCGUUCUUAUAGGGCUGUUCUGCGCUUAGGAACAUAAAGUGCCGAUCUAUGUUGAUGCCCAGCCUUUUCUGGAUGUCAAGGAAAGGCAUGGCUCUGCAGUGCCCUUGUCACAACAGAGGAUUGAGCAUCA
B3: 131003253_131003911_1761_CDS_ENSMUSG00000068267_ENSMUST00000089510|mouse|control|control (ssRNA)
RNA: GGGAGUUCUACAGUCCGACGAUCCAAGGGCCAAAGACUGGGCCAGAGAAAGGGAUCUGGGGAGGUGGAAAGCAGGCAGAGGCAGGCUCGGUUCUUCCUAGUCACGUGGACCAGAUCGUGUUCCAAAUGAAGGAUGUGACUCUGCAACAGAGGAUUGAGCAUCA
B4: chr7:7679991:7679992:-_ENSG00000106399_ENST00000396682|hu_hu|hu_hu_hu_mus_False|48_58 (ssRNA)
RNA: GGGAGUUCUACAGUCCGACGAUCUGGGAUGAAUCUUUUCCAGCUUCCCCACGAAGCACACGGGCCGGUCGAUAUACUGAGCUAGCAUGCCGGCGUUGACGCGCGCUUUGGGGAGCUGCAUUAUGUCCUCCAUGAUUCUGCCGCCAACAGAGGAUUGAGCAUCA
B5: chr7:75932113:75932114:+_ENSG00000106211_ENST00000248553|hu_hu|hu_hu_hu_mus_False|38_78 (ssRNA)
RNA: GGGAGUUCUACAGUCCGACGAUCCUGCGACCACUCAUCGGGCAACCGGGGCACCCCGAAGGCCUGGUCGAAGAGGCGGCUGUGUGCAGGGUACCAGCGGAAGGGGUGUUCCCAGCUCGGGCUCCGCAGCAGCGAGAAGGGCACCAACAGAGGAUUGAGCAUCA
B6: chr12:3264740:3264741:-_ENSMUSG00000020671_ENSMUST00000021001|mus_mus|FALSE|FALSE (ssRNA)
RNA: GGGAGUUCUACAGUCCGACGAUCCCAUAUCUGUAGCUUGAUCUUCUUUCCUUGUAGUUCCACUGUUUUGAUCUUAAAGUCUAUUCCUAUGGUGGAAAUAAAGGUGGUAUUGAAGGCAUCGUCCGAAAAACGAAAAAGGACGCACAACAGAGGAUUGAGCAUCA
B7: chr7:92085846:92085847:+_ENSG00000157259_ENST00000287957|hu_mus|FALSE|FALSE (ssRNA)
RNA: GGGAGUUCUACAGUCCGACGAUCGUUAAAACUGAGGCUUUAUACCUGCGAAGUAAGUAUGUCCCAGGUUUGGUUUUGUAACUACAAGUGGUUGGCAACUGUUUCCUUAAUAGUUAUCGCAGGAGUAGGUCCAACGUGAGUCCACAACAGAGGAUUGAGCAUCA
B8: chr21:34877999:34878000:-_ENSG00000159131_ENST00000381815|hu_hu|motif|central (ssRNA)
RNA: GGGAGUUCUACAGUCCGACGAUCGUCAAUUGCACUGUCAAAUUCUACACGAUUUUUAUACAGUUUAUGAUUAAUUACUCGGGUGGGAAUACCAGCUCUUUCCGCUUUAUCUAACCCAGCUACUGCGGCUUUGUUGGAGAUAACCAACAGAGGAUUGAGCAUCA
B9: chr2:179803060:179803061:+_ENSMUSG00000039086_ENSMUST00000041126|mus_mus|FALSE|FALSE (ssRNA)
RNA: GGGAGUUCUACAGUCCGACGAUCAUGUAAAAAAAAAAAAAAUCACCCAAUUCUCACUGUAUAAAACUUGUCCUUUUCAUUUGAAAGAACGUAAUAAAGUUAUUUGGAUUCAUUAAAAAUGCAGUGUGGAUUUCAGACUUCCCUCAACAGAGGAUUGAGCAUCA
B10: chr22:28376736:28376737:-_ENSG00000100154_ENST00000397906|hu_hu|FALSE|FALSE (ssRNA)
RNA: GGGAGUUCUACAGUCCGACGAUCAUUUUAGAAUUACCUAAAAGAUACUUACUUAUCUAAAUUCUCCAACUAAACUCAGUACUAAUACGACUUUCAGCAUUUCCUUUCUUUAUAAAAUAAAUUAAUGGUUACCCCUAACUAGAUCAACAGAGGAUUGAGCAUCA
B11: chr19:15271055:15271056:-_ENSG00000074181_ENST00000263388|hu_mus|motif|central (ssRNA)
RNA: GGGAGUUCUACAGUCCGACGAUCAUAUAUAUUUUGUAAAAAAUAAUAAUAAUAAUAAGUUUGUUUAAAUGAAUUUGUCUCGGUACAAAAUGUAAAAAAGAAAAAAAUAAUAACUCACUCUUGUCAGAGUGUGAGACAAUGAGACAACAGAGGAUUGAGCAUCA
B12: 72560208_72560328_3170_3pUTR_ENSMUSG00000056429_ENSMUST00000070524|mouse|control|control (ssRNA)
RNA: GGGAGUUCUACAGUCCGACGAUCUCCUAAAAAUUAGCGGAGAGUAUACCUAGAUAAUUUCUUUAAAAAAAAAAAAGUGGACUUCUGUGAUGAUAAAAAUGUUUUUAGUUUAUAGUGUGGAGUUUUCAGAUGAUUAGAGAAAGUCAACAGAGGAUUGAGCAUCA
B13: chr18:25531195:25531196:-_ENSG00000170558_ENST00000399380|hu_mus|motif|central (ssRNA)
RNA: GGGAGUUCUACAGUCCGACGAUCCUUUUUUUUUUUUUGUGUGUAAUUUUUUUGGUACAAAUUAUGUAAAACACUUGUGCGGAGAACUUUUACCCCUCCCCAAAACGAAACAAACAAAAAGAAAAUAAAAAAAUUUAAAAAAAACAACAGAGGAUUGAGCAUCA
B14: chr4:109959894:109959895:-_ENSMUSG00000028546_ENSMUST00000106598|mus_mus|FALSE|FALSE (ssRNA)
RNA: GGGAGUUCUACAGUCCGACGAUCGCUUCGACUCUUCUCUUAAAAUUUGCAAAGGUUUCAGAAUAUACUUAAAAAUGACUACUAUUGUUUUAUAUAUAUAUAUAUUAAAGAUCCACAGACCACAGUGUGGAUGAUUGUAAAGUACAACAGAGGAUUGAGCAUCA
B15: chr2:23028566:23028567:+_ENSMUSG00000026775_ENSMUST00000028117|mus_mus|FALSE|FALSE (ssRNA)
RNA: GGGAGUUCUACAGUCCGACGAUCGGUCUUCUGUGUAAGAGCUUGAGCUUUGAGAAAACCCUCUGCAAAACCAGUUUUAAAUGCAUCUUGGUGAGCUUCAGGUAUGUUUUUAGUUUUCAUAAGUUUGUCCAAACUCUCAAGAUCCAACAGAGGAUUGAGCAUCA
B16: chr4:109959894:109959895:-_ENSMUSG00000028546_ENSMUST00000106598|mus_mus|motif|central (ssRNA)
RNA: B14 RNA with U79G, A80G, U82G, A83G
B17: chr1:60041781:60041782:+_ENSMUSG00000041040_ENSMUST00000036540|mus_hu|mus_mus_mus_hu_False|38_58 (ssRNA)
RNA: GGGAGUUCUACAGUCCGACGAUCAAGUUUACAAUAGUAAAGUAAAUGCAGUAGUGGCAAAUUUUCUUUUAUUUUCCUUCCUAAAAGAAAAUCUUUAGAUCUCAGUUCUAGUCUUGGACAUAGUGAAAGCUAUAAAUUCUGACUCAACAGAGGAUUGAGCAUCA

The target of this test is T1, UNK ZnF1-3 (human, UniProt Q9C0B0 31-174).
T1 sequence: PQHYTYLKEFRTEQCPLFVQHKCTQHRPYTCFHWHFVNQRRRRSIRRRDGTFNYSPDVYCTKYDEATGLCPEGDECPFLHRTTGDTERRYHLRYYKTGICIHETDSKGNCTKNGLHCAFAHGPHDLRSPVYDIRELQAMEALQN
Kind of test: nsRBNS (natural sequence RNA bind-n-seq); RBNS binding buffer (assumed for nsRBNS): 25 mM Tris pH 7.5, 150 mM KCl, 3 mM MgCl2, 0.01% Triton X-100, 500 ug/ml BSA, 20 U/ml SUPERase-In, 4 C; UNK is unkempt and MSI1 is Musashi-1; names of the RNAs are library labels; protein concentration not given here; high values mean tight binding.
In the case of B1, the binding signal came out at 3.35 enrichment R. The value for B2 was 0.477 enrichment R; that for B3 was 1.29 enrichment R; that for B4 was 0.406 enrichment R. As for B5, the figure is 0.969 enrichment R; as for B6, 1.8 enrichment R; as for B7, 0.838 enrichment R.

Turning to B8, the binding signal turned out to be 0.651 enrichment R. On to B9, for which the binding signal came out at 5.86 enrichment R. In turn, B10 yielded a binding signal of 1.4 enrichment R. Molecule B11 displayed a binding signal of 11.3 enrichment R. As for B12, the figure is 8.87 enrichment R. The molecule B13 returned a binding signal of 3.31 enrichment R. The value for B14 was 4.13 enrichment R; that for B15 was 1.2 enrichment R; that for B16 was 3.36 enrichment R. As for B17, the binding signal turned out to be 0.462 enrichment R.
